A selection: hits, their analogues and other compounds. The true share with any hit is near 19%.
DT40 TDP1 CPT – qHTS for Inhibitors of human tyrosyl-DNA phosphodiesterase 1 (TDP1): qHTS in cells in presence of CPT; chicken DT40 Tdp1-/-;hTDP1 cells + 20 nM CPT, ATP luminescence, 48 h; Potency, µM (doses to about 46.2 µM), without a hit: at the top dose activity change, negative = growth inhibition, hits mostly inhibitors; hit rate 12% among 420,000; AID 686979, 2013; note: nearly all actives have a fitted effect of over 55% in size
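Cell growth measured by CellTiter-Glo luminescence after a minimum 48 h, 37 C compound exposure with 20 nM CPT in Tdp1-knockout DT40 cells stably expressing hTDP1, seeded 400/well; qHTS titration format.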
Gal4-VP16 FLuc – VP16 counterscreen qHTS for inhibitors of ROR gamma transcriptional activity. Drosophila S2 Gal4-VP16 UAS-luciferase, luminescence, 20 h. Potency, µM (top dose mostly 53.6 µM), inactives show at the top dose activity, negative = inhibition, most hits filed as inhibitors. hit rate 3.5% among 310,000. AID 2546, 2010;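 note: Gal4-VP16 expression switched on by copper sulfate through the metallothionein promoter; nearly all actives have a fitted effect of over 50% in size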
TDP1 inh – qHTS Assay for Inhibitors of Tyrosyl-DNA Phosphodiesterase (TDP1). recombinant TDP1, AlphaScreen DNA substrate cleavage. Potency, µM (series often up to 130 µM), for the others: top-dose activity change, negative = inhibition, most hits filed as inhibitors. hit rate 0.28% among 350,000. AID 485290, 2010; note: nearly all actives have a fitted effect of over 40% in size
Target sequence (Q9NUW8 whole entry, looked up): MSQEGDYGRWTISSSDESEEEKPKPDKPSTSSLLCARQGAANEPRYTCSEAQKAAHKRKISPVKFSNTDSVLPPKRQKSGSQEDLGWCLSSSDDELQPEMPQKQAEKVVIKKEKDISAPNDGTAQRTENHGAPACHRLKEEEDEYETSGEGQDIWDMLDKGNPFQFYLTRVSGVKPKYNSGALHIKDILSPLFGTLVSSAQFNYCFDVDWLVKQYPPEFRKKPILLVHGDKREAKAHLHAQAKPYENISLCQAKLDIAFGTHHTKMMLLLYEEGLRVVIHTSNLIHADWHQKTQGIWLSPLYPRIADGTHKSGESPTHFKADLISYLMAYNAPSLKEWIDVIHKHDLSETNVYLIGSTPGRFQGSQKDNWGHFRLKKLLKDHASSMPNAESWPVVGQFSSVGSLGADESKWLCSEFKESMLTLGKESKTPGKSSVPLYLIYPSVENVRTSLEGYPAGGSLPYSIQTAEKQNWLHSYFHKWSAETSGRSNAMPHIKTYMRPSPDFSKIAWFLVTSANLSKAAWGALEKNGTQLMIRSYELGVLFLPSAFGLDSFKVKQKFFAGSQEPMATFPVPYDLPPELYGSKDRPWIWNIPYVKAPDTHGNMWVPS
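Steps: enzyme plus compound, 15 min RT; add biotin/phosphotyrosine-FITC oligonucleotide (15 nM final), react 5 min; add donor/acceptor beads (10 ug/ml final), 10 min; read AlphaScreen. Tdp1 at 1 nM final.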
RORgamma inh – qHTS for inhibitors of ROR gamma transcriptional activity | Nuclear receptor ROR-gamma (Mus musculus), P51450 | Potency, µM (titrated, usually from 53.6 µM), inactives show at the top dose activity change, negative = inhibition, usual class: inhibitors | hit rate 5.4% among 310,000 | Drosophila S2 Gal4-RORgamma UAS-luciferase reporter, 20 h; note: nearly all actives have a fitted effect of over 60% in size
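Stably transfected Drosophila Schneider cells are the test system, with ROR gamma fused to Gal4 and luciferase under UAS control; luminescence is read after 20 hr of 700 uM copper sulfate induction at ambient temperature.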
DT40 TDP1 no CPT – qHTS for Inhibitors of human tyrosyl-DNA phosphodiesterase 1 (TDP1): qHTS in cells in absence of CPT; hit rate 15% among 420,000; DT40 Tdp1-/- hTDP1 cells, no CPT, ATP luminescence, 48 h; AID 686978, 2013; Potency, µM (doses to about 46.2 µM), inactives show top-dose activity change, negative = growth inhibition, actives largely listed as inhibitors; note: nearly all actives have a fitted effect of over 55% in size
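Chicken DT40 Tdp1-/- cells stably complemented with human TDP1 were seeded at 400 cells/well with DMSO in place of 20 nM camptothecin. After compound pinning, cells grew at least 48 hr at 37 °C; viability read by CellTiter-Glo luminescence.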
* = called active by the depositor; u = inconclusive; x = no result shown; [ ] = dose if it differs, or a comment. Calls come from the whole dose curve; as a rule, active = well fitted curve in the direction sought with a large enough effect; inconclusive = small, poorly fitted or top-dose-only effect, or another doubt; inactive = no such curve, though single readings can be large; an effect the other way counts as inactive or inconclusive. % is set by controls: 0 for no effect and ±100 for the full control effect; potency is the fitted concentration of half-maximal effect.

SMILES | DT40 TDP1 CPT | Gal4-VP16 FLuc | TDP1 inh | RORgamma inh | DT40 TDP1 no CPT
CCOc1ncccc1C(=O)Nc1ccc(S(=O)(=O)NC2=NCCCCC2)cc1 | 7% | -10% | 5% | -8% | -24%
CC(=O)c1ccc(N2CCN(C(=O)c3ccco3)C(C)C2)c(F)c1 (centres undefined) | u | -6% | -2% | 12% | 26µM*
O=C1CC(c2ccccc2)n2nc(NC(=O)c3ccccn3)nc2N1 (centres undefined) | u | -4% | 2% | -34% | u
O=C(CCl)N1CCN(S(=O)(=O)Cc2ccccc2)CC1 | 18µM* | x | 1% | x | 4.6µM*
Fc1ccc(N2CCN(Cc3ccc4c(c3)CN(Cc3cccn3-c3ncccn3)CCO4)CC2)cc1 | 3%[9.04 µM] | x | x | x | u
COc1ccc(NC(=O)COc2ccc(CNCCCN3CCOCC3)cc2OC)cc1 | -17% | -8% | 4% | -7% | -6%
COCCNC(=O)c1ccc(N2CC3CC(C2)c2cccc(=O)n2C3)c(NC(=O)c2ccccc2Cl)c1 (centres undefined) | -27% | x | x | x | 1%
Cc1ccnc2nc(C(=O)OCC(=O)NC3CCC(C)CC3)nn12 (centres undefined) | -5% | x | 0% | x | -3%
Cc1ccc(-n2c(=O)c3c(C)c(C(=O)N(C)C)sc3n(Cc3ccccc3C)c2=O)cc1C | u | x | -2% | x | u
O=C1C(CCCNC(=S)NCc2ccccc2)NC(=S)N1Cc1ccccc1 (centres undefined) | -6% | u | -4% | 22µM* | -25%
CCN(CC)Cc1ccc(NC(=O)c2sc3cc(Cl)ccc3c2Cl)cc1 | u | 2% | x | -11% | 16µM*
Cn1c(SCC(=O)Nc2ccc(C(N)=O)cc2)nnc1-c1cccs1 | 4% | -9% | -19% | -17% | 17%
Cc1cccc(-n2c(O)c(C=Nc3ccc4c(c3)OCO4)c3ccccc3c2=O)n1 | u | -1% | -2% | 35% | u
O=C(Nc1ccc(-c2ccc3nncn3n2)cc1)c1ccc(Br)o1 | -12% | -12% | 79µM* | 18% | u
FC(F)(F)c1ccc(CN2C[C@@H]3C(c4ccccc4)C4(c5cccnc5)CC3(C4)[C@H]2c2ccccc2)cc1 (some centres undefined) | u | -1% | 11% | -26% | u
Cc1cc(NC(=O)Cn2cnc3sccc3c2=O)no1 | 5% | x | 1% | x | -5%
O=C1CSC(=S)N1/N=C/c1cccc(C(F)(F)F)c1 | -10% | u | 6% | 7.9µM* | 1%
Cc1ccc(C)c(S(=O)(=O)N2CCN(C(=O)C3CCN(c4ncnc5sc(C)c(C)c45)CC3)CC2)c1 | 15µM* | x | 2% | x | 10µM*
CC(=O)c1sc(NC(=O)C=C(C)C)nc1C | -6% | 10% | 1% | 22% | -9%
COc1ccc(NC(=O)CN(C)C(=O)c2cccc(S(=O)(=O)N3CCN(C)CC3)c2)cc1 | -3% | x | -4% | x | -14%
Cc1cccc(NC(=O)c2nc[nH]c2C(=O)N[C@@H](C)C(=O)OC(C)(C)C)c1 | 18µM* | 7.1µM* | 10% | 3.2µM* | u
COC(=O)c1cc(S(=O)(=O)Nc2cccc(OC)c2)cn1C | u | -6% | x | 31% | 23µM*
CCOC(=O)[C@]12CCCC=C1N(Cc1ccc(Cl)cc1Cl)C(=O)[C@H](CC(=O)N1CCOCC1)C2 | u | x | x | x | 15µM*
COc1ccc(-c2cc3ccc(OCC(=O)NCC4CCC(C(=O)O)CC4)cc3oc2=O)cc1 (centres undefined) | -11% | u | x | u | -10%
Cc1cccc(-c2n[nH]c(=S)n2/N=C/c2ccco2)c1 | 4% | u | 12% | 8.9µM* | -8%
SMILES | DT40 TDP1 CPT | Gal4-VP16 FLuc | TDP1 inh | RORgamma inh | DT40 TDP1 no CPT
Cc1nonc1OC(C)CNc1ccc([N+](=O)[O-])cc1 (centres undefined) | -13% | -20% | 0% | u | u
O=C(NCCc1ccc(Cl)cc1)c1nc(-c2cccc(F)c2)n2c1CCCCC2 | 18µM* | x | 7% | x | 9.2µM*
CCC(C)CCN1C(Nc2ccccc2)=NC[C@@H]1CC(C)C (some centres undefined) | 16µM* | 2% | x | -10% | 16µM*
O=C(NCc1cccnc1)c1ccc(Cl)c(Cl)c1 | 23% | 15% | 8% | 13% | 14%
COCCCN(CC(=O)Nc1ccc(F)cc1)S(=O)(=O)c1cccs1 | 4% | x | 2% | x | -21%
O=C(CCCN1C(=O)/C(=C/c2cccs2)SC1=S)Nc1cc([N+](=O)[O-])ccc1O | 1% | -7% | 4% | 30% | 16%
COCCCn1c(SCC(=O)Nc2nc3ccccc3s2)nnc1-c1ccoc1C | -19% | -20% | -1%[56.1 µM] | 24% | u
Cc1ccc2c(=O)n3c(nc2c1)C(Cc1ccc(O)cc1)NC(=O)c1cc2ccccc2cc1-3 (centres undefined) | u | x | x | x | 18µM*
CC(=O)Oc1ccc(Nc2ccccc2)cc1 | 18µM* | 14% | 2% | u | u
Cc1nc2sccn2c1-c1csc(NCc2ccccc2)n1 | 16µM* | 1µM* | 11% | u | 13µM*
COc1ccc(-n2ncc(C(=O)Nc3ccc4c(c3)OCCO4)c2C2CCN(C(=O)OC(C)(C)C)CC2)cc1 | 21µM* | x | 2% | x | 16µM*
CCOc1ccc(CCN2CN(CC)CNC2=S)cc1OCC | -18% | u | 0% | 13µM* | 21µM*
O=C1C(Cc2ccccc2)Nc2ncnc(N3CCN(c4ccccc4)CC3)c2N1Cc1ccccc1 (centres undefined) | u | x | x | x | 18µM*
CS(=O)(=O)NNC(=O)c1cc2cc3ccccc3nc2s1 | -5% | -21% | 2% | -11% | -19%
COC(=O)c1ccccc1OCCCOc1ccc(C=O)cc1OC | u | 10µM* | -1% | 8.9µM* | u
Brc1cccc(-c2nc3c4ccccc4ccn3c2CC2CCCCC2)c1 | 4% | x | x | x | -23%
CCO[Si](CCCN)(OCC)OCC | x | -19% | 13% | -7% | x
CCC(C)NC(=S)N1CCN(C(c2ccccc2)c2ccccc2)CC1 (centres undefined) | u | u | 4% | 11µM* | u
CCCCCn1cnc2sc(-c3ccccc3)cc2c1=O | -19% | 7% | -6% | 37% | -7%
Cc1ccc(-c2nc3ccccc3s2)cc1S(=O)(=O)N1CCOCC1 | u | 13% | 4% | 6% | u

Screening data as filed in PubChem.
